Data on 72 molecules can be found in PubChem BioAssay AID1259418 (Broad Institute, 2018).

Hit rate of the full screen: of about 3,400 compounds, about 840 (25%) were called active. Another 11% or so got no clear call; they are omitted. A selection follows. Measured potencies and affinities stand elsewhere. A number with no mark means an inactive call.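 Rule for the calls: active = fitted half-maximal concentration of signal decrease at or below twice the sample's top tested concentration; inconclusive = flat curve between -70 and -30 percent, or poor fit; inactive = flat within 30 percent, signal rise, or potency above limit.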

This test can be described thus: T. gondii growth inhibition with IFN-gamma, dose response, cell-based, ME49Luc, HeLa, luciferase, 72 h (AID 1259418). Particulars: T. gondii ME49Luc in IFN-y HeLa, active compounds read low, -100% = high-dose IFN-γ control wells; at 19.5 µM unless noted.
Turning to `COc1cccc(NC(=O)Nc2ccc(-c3nc(-c4cc(C)ccc4C)co3)cc2)c1`, the max activity was 10.1% [at 0.16 µM].
For the molecule `CN(C)CCO[C@@H]1CN(C(=O)Cc2ccsc2)[C@H]2CCCO[C@@H]12`, the max activity is 38.7%.
In the case of `Cc1cccc(NC(=O)CN2CCC3(CC2)N=C(c2ccc(Cl)cc2)C(=O)N3)c1` it was 17.4%.
As to `Cc1[nH]c2ccccc2c1C(=O)C(=O)NC1CC(=O)N(c2cccc(F)c2)C1` (configuration not stated), the max activity was 13.3% [at 0.35 µM].
The figure for `COc1ccc(C)cc1Nc1nc(-c2ccc(Cl)cc2)nc2ccccc12` is -11.5% [at 2.6 µM].
For the molecule `Clc1ccc(-c2nc(N3CCc4ccccc43)c3ccccc3n2)cc1`, the max activity is -11.3%.
In the case of `COc1ccc2c(c1)NC1(CCN(C(=O)c3ccc(C)c(C)c3)CC1)c1cccn1-2` it was -9.14% [at 2.6 µM]; in that of `CCc1ccc(NC(=O)N2CCN(Cc3nc(-c4ccccc4C)oc3C)CC2)cc1`, 20.1% [at 0.16 µM].
In the case of `Cc1oc(-c2ccccc2)nc1Cn1nnc(-c2nc(-c3ccc(F)c(Br)c3)no2)c1C`, the max activity is 9.89%.
In the case of `COc1cccc(NC(=O)CN2CCC3(CC2)N=C(c2ccc(Cl)cc2)C(=O)N3)c1` it was -17.6% [at 1.35 µM]; in that of `COc1ccc(-c2nc(NCC3CCN(Cc4ccc(Cl)cc4)CC3)c3ccccc3n2)cc1`, 14.4% [at 2.6 µM]; in that of `COc1ccc(-c2nc(NCc3ccc(C)cc3)c3ccccc3n2)cc1`, -20.6% [at 5 µM].
In the case of `COc1ccc(-c2nc(NCc3ccc(F)cc3)c3ccccc3n2)cc1`, the max activity was 18.6% [at 1.35 µM].
The figure for `Cc1cccc(CN2CCC(CNc3nc(-c4ccc(Cl)cc4)nc4ccccc34)CC2)c1` is -45.1% [at 0.35 µM]; for `COc1ccc(-c2nc(NCC3CCN(Cc4ccccc4F)CC3)c3ccccc3n2)cc1` it is -29.4%.
Regarding `CSc1ccc(-c2noc(-c3nnn(Cc4nc(-c5ccc(C)cc5)oc4C)c3C)n2)cc1`, the max activity was 4.87%.
For `COc1cc(C(=O)N2CCC3(CC2)Nc2ccc(C)c(C)c2-n2cccc23)cc(OC)c1OC`, the max activity is 7.01% [at 0.16 µM].
Take `Cc1cccc(-c2ccc(C3[C@H]4CNC[C@@H]3N4Cc3cccc(F)c3)cc2)c1` (some centres not stated): the max activity is 19.8%.
Consider `COc1cccc(S(=O)(=O)N2CC[C@@H]3[C@H]2c2cc(C#Cc4cccnc4)ccc2N[C@@H]3CO)c1`, for which the max activity was 31.2% [at 5 µM].
In the case of `Fc1cccc(-c2ccc(C3[C@H]4CNC[C@@H]3N4Cc3cncnc3)cc2)c1` (some centres not stated), the max activity was 50.5%.
In the case of `N#C[C@H]1N[C@@H](CO)[C@H]1c1ccc(C#CC2CCCCC2)cc1` it was 49.7%.
In the case of `O=C(C1CCOCC1)N1CC(=O)N2[C@@H](CO)[C@@H](c3ccc(C#CC4CCCCC4)cc3)[C@@H]2C1` it was 25.9% [at 10 µM].
In the case of `O=C(Nc1ccccc1)Nc1ccc(-c2nc(-c3ccccc3)co2)cc1` it was 51.3%; in that of `COc1cccc(-c2nc3c(s2)CN(S(=O)(=O)c2ccc(OC)c(OC)c2)CC3)c1`, 6.21% [at 10 µM]; in that of `COc1ccccc1-c1nc(C)c(-c2ccc(SCc3ccc(C)cc3)nn2)s1`, -14.3%.
Take `COc1ccc(C(=O)N2CCC[C@@H]2C(=O)NCCc2csc(-c3ccccc3)n2)cc1`: the max activity was -13.9%.
The figure for `CCc1ccc(S(=O)(=O)N2CCc3nc(-c4ccc(OC)cc4)sc3C2)cc1` is 9.57%; for `CCOc1ccc(CC(=O)N2CCC3(CC2)Nc2ccc(C)c(C)c2-n2cccc23)cc1OCC` it is -7.59% [at 0.35 µM]; for `CCC(CC)C(=O)N1CCC(C(=O)NCCc2csc(-c3ccccc3)n2)CC1` it is 5.84% [at 5 µM].
In the case of `COc1ccc(C(=O)Nc2ccc3c(c2)CCC(=O)N3C)c(C)c1` it was 42.4%.
Regarding `COc1cccc(C#Cc2ccc([C@H]3[C@@H](C#N)N(C(=O)c4ccccn4)[C@@H]3CO)cc2)c1`, the max activity was 11.2% [at 10 µM].
The figure for `N#C[C@H]1[C@H](c2ccc(C#Cc3ccccc3F)cc2)[C@@H](CO)N1C(=O)c1cccnc1` is -13.1% [at 2.35 µM]; for `CCOC(=O)C1CCC(CNC(=O)Nc2ccc(-c3nc(-c4ccccc4)co3)cc2)CC1` (configuration not stated) it is -11.7% [at 5 µM]; for `N#CCSC1=Nc2ccccc2C2=NC(CC(=O)NCc3ccc(F)cc3)C(=O)N12` (configuration not stated) it is 44.3%.
In the case of `COc1ccc(CNC2=NCCNC23CCN(S(=O)(=O)c2ccc4c(c2)CCCC4)CC3)cc1` it was -31.9%; in that of `Cc1cccc(CNC2=NCCNC23CCN(S(=O)(=O)c2ccc4c(c2)CCCC4)CC3)c1`, 20.3% [at 10 µM]; in that of `O=S(=O)(c1ccc2c(c1)CCCC2)N1CCC2(CC1)NCCN=C2NCc1cc(F)cc(F)c1`, 16.7%.
Take `Cc1nc(-c2ccc(F)cc2)sc1-c1ccc(SCc2cccc3ccccc23)nn1`: the max activity was -8.89% [at 10 µM].
With `COc1ccccc1-c1nc(C)c(-c2ccc(SCc3cc(C)ccc3C)nn2)s1`, the max activity is -11.2% [at 0.35 µM].
In the case of `Cc1ccc(-c2coc(-c3ccc(NC(=O)C4CCCCC4)cc3)n2)c(C)c1`, the max activity is -13.8%.
The figure for `Cc1oc(-c2cccc(Cl)c2)nc1Cn1nnc(-c2nc(-c3ccncc3)no2)c1C` is -5.43% [at 1.35 µM].
In the case of `COc1ccc(-c2nc(Nc3cccc(SC)c3)c3ccccc3n2)cc1` it was 8.11% [at 0.35 µM]; in that of `COC(=O)c1ccc(NC(=O)Nc2ccc(-c3nc(-c4cc(C)ccc4C)co3)cc2)cc1`, -6.97% [at 0.68 µM]; in that of `COc1ccc2c(c1)NC1(CCN(C(=O)Cc3ccc(F)cc3)CC1)c1cccn1-2`, 12.9% [at 0.35 µM].
The figure for `CCn1cc(NC(=O)c2cccc(CN3C[C@@H](C)O[C@@H](C)C3)c2)nn1` is 30.6%.
Regarding `CC(C)CN(C[C@@H](O)[C@H](Cc1ccccc1)NC(=O)O[C@H]1CO[C@H]2OCC[C@H]21)S(=O)(=O)c1ccc(N)cc1`, the max activity was 7.57%.
Consider `CCc1nc(OCC(=O)Nc2cccc(OC)c2)c2ccccc2n1`, for which the max activity was 13.8% [at 0.16 µM].
The figure for `O=C(c1ccc2c(=O)n(CCC3=CCCCC3)c(=S)[nH]c2c1)N1CCC(O)(c2cccc(C(F)(F)F)c2)CC1` is -24.9% [at 10 µM]; for `Cc1cccc(C2=NC3(CCN(C(=O)c4ccc(C(C)(C)C)cc4)CC3)NC2=O)c1` it is 16.7% [at 2.6 µM]; for `O=C(CCCCCn1c(=S)[nH]c2cc3c(cc2c1=O)OCO3)N1CCC(O)(c2cccc(C(F)(F)F)c2)CC1` it is -29.1% [at 10 µM].
As for `CCCn1c(=S)[nH]c2cc(C(=O)N3CCC(O)(c4cccc(C(F)(F)F)c4)CC3)ccc2c1=O`, the max activity is 18.8% [at 0.16 µM].
In the case of `COc1ccccc1-c1nc(Cn2nnc(-c3nc(-c4ccccn4)no3)c2C)c(C)o1` it was 50.4%.
In the case of `C=CCN1C(=O)CC[C@H]2[C@@H]1CCN2S(=O)(=O)CC` it was 48.3%; in that of `Cc1ccc(CSc2ccc(-c3sc(-c4ccc(F)cc4)nc3C)nn2)cc1`, 12.3% [at 0.16 µM].
The figure for `Cc1cc(C)c2c(=O)n(Cc3nc(-c4ccc(C(C)C)cc4)oc3C)c(=O)n(-c3ccccc3)c2n1` is -13.2% [at 5 µM]; for `CCCN1CCc2nc(SCc3nc(-c4cccc(Cl)c4)oc3C)[nH]c(=O)c2C1` it is 10.2% [at 0.68 µM].
For the molecule `COCC1COCCC12CCN(C(=O)c1ccc(C)nc1)CC2` (configuration not stated), the max activity was 18.7%.
With `Cc1ccc(NC(=O)N2CCc3nc(-c4ccccc4)sc3C2)cc1C`, the max activity was -7.49% [at 2.6 µM].
In the case of `Cc1cccc(-c2nc(Cn3nnc(-c4nc(-c5cccc(C(F)(F)F)c5)no4)c3C)c(C)o2)c1` it was 8.75% [at 1.35 µM]; in that of `O=C(Nc1ccc(-c2nc(-c3ccccc3)co2)cc1)Nc1ccc2c(c1)OCO2`, 19.1% [at 0.16 µM].
In the case of `Cc1ccccc1NC(=O)CN1CCC2(CC1)N=C(c1ccc(Cl)cc1)C(=O)N2` it was -13.7% [at 1.35 µM].
For the molecule `COc1ccc(-n2ncc3c(NC4CCCCCCCCCCC4)ncnc32)cc1`, the max activity is 21.4% [at 1.35 µM].
Consider `CCn1nnc2c(NCCSc3c[nH]c4ccccc34)ncnc21`, for which the max activity is -13.5% [at 0.68 µM].
The figure for `COc1ccc(-c2nc(N3CCN(c4ccc(F)cc4)CC3)c3ccccc3n2)cc1` is 13.7% [at 10 µM]; for `O=C(NCCc1c[nH]c2ccccc12)C1CCN(c2ncnc3c2oc2ccccc23)CC1` it is 11.9% [at 0.68 µM].
Turning to `Cc1cccc(-c2nc(CSc3nc4c(c(=O)[nH]3)CN(Cc3ccc(Cl)cc3)CC4)c(C)o2)c1`, the max activity was 23.2% [at 0.16 µM].
For the molecule `O=S(=O)(c1cccs1)N1CCC2(CC1)NCCN=C2NCc1ccccc1F`, the max activity was -35.7%.
For the molecule `COc1ccccc1CNC1=NCCNC12CCN(S(=O)(=O)c1cccs1)CC2`, the max activity is -16.5% [at 0.68 µM].
In the case of `O=S(=O)(c1ccc(Cl)s1)N1CCC2(CC1)NCCN=C2NC1CCCC1` it was 13.4%; in that of `CCc1ccc(S(=O)(=O)N2CCC3(CC2)NCCN=C3NCc2ccccc2OC)cc1`, 11.2% [at 0.16 µM].
In the case of `COC[C@H]1CN(CC2CC2)C[C@@]12CCN(CCc1ccccc1)C2` it was 24%; in that of `CCCN1CCc2nc(SCc3nc(-c4ccc(OC)cc4OC)oc3C)[nH]c(=O)c2C1`, 66.7%.
